Assay results from ChEMBL document CHEMBL3433997, “St. Jude Leishmania screening dataset” (2016).

Columns and labels:
Type in all cases: functional
[1] = target: Solute carrier family 2, facilitated glucose transporter member 1 (Homo sapiens) (UniProt P11166); experiment: ST_JUDE_LEISH: Cytotoxicity at 2uM final concentration against transgenic Leishmania Mexicana promastigotes LmGLUT1 that are glucose transport deficient and complemented with the human glucose transporter GLUT1. Activity is measured by DNA content using SYBR green in vitro
Sequence of Solute carrier family 2, facilitated glucose transporter member 1 (Homo sapiens) (P11166 whole entry): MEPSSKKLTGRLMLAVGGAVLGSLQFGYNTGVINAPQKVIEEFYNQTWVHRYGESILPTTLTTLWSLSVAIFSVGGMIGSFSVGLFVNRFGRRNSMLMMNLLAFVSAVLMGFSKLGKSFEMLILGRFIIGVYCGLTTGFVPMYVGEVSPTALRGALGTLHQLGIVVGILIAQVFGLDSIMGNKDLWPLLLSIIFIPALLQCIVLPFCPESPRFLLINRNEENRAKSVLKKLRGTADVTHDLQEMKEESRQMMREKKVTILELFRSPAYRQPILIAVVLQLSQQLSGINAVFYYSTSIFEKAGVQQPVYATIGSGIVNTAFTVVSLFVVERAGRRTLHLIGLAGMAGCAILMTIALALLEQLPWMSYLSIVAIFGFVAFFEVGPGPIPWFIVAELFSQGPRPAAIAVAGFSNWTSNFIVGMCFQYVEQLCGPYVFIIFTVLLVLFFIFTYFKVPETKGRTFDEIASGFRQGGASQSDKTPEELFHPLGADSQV

[2] = target: Hexose transporter 1 (Plasmodium falciparum) (UniProt O97467); experiment: ST_JUDE_LEISH: Cytotoxicity at 2uM final concentration against transgenic Leishmania Mexicana promastigotes LmPfHT that are glucose transport deficient and complemented with the Plasmodium falciparum hexose transporter. Activity is measured by DNA content using SYBR green in vitro
[3] = target: Glucose transporter (Leishmania mexicana) (UniProt O61059); experiment: ST_JUDE_LEISH: Cytotoxicity at 2uM final concentration against transgenic Leishmania Mexicana promastigotes LmGT2 that are glucose transport deficient and complemented with the L. Mexicana glucose transporter 2. Activity is measured by DNA content using SYBR green in vitro

Question: Which inhibition [1] does the source give for `COc1ccc2c(NN=Cc3ccc(N(C)C)cc3)ccnc2c1` here?
Answer: 10.8%

Question: And the inhibition [2]?
Answer: 10.8%

Question: What about the inhibition [3] of the same compound?
Answer: 8.44%

Question: Which inhibition [1] does the source give for `OC(c1ccccc1)C1CN(Cc2ccccc2)CCC1(O)c1ccccc1` (centres undefined) here?
Answer: 8.06%

Question: And the inhibition [2]?
Answer: 7.93%

Question: And the inhibition [3]?
Answer: 7%

Question: With `Cc1cc(NCCC(=O)NCCOc2ccccc2)nc(NCCc2ccccc2)n1` as the compound, how does the inhibition [1] read?
Answer: 7.78%

Question: And the inhibition [2]?
Answer: 5.18%

Question: What about the inhibition [3] of the same compound?
Answer: 0.66%

Question: How did the inhibition [1] turn out when `CCN(CCCN1CCCCC1)c1cc(C)nc(Nc2ccc(C)cc2C(F)(F)F)n1` was run?
Answer: -1.87%

Question: What about the inhibition [2] of the same compound?
Answer: 0.39%

Question: And the inhibition [3]?
Answer: -1.54%

Question: `C[C@H](Nc1c(Nc2ccc3[nH]ccc3c2)c(=O)c1=O)C1CCCCC1` was tested. Which inhibition [1] did it give?
Answer: -1.55%

Question: And the inhibition [2]?
Answer: 0.15%

Question: And the inhibition [3]?
Answer: -0.44%

Question: Which results are given for `Cc1cc(OCCCN2CCC(NS(=O)(=O)c3cccc(Br)c3)C2)c2ccccc2n1` (centres undefined)?
Answer: inhibition [1]: 0.6%; inhibition [2]: 1.51%; inhibition [3]: 1.56%

Question: Which inhibition [1] does the source give for `COc1ccc(NC(=O)/C=C/c2ccccc2Cl)cc1OCCN1CCC(N2CCN(C)CC2)CC1` here?
Answer: 4.65%

Question: And the inhibition [2]?
Answer: 6.39%

Question: What about the inhibition [3] of the same compound?
Answer: 0.87%

Question: For `CC(CN1CCN(C)CC1)C(=O)Nc1cccc(-c2cccc(-c3nc4ccccc4[nH]3)c2)c1` (centres undefined), which inhibition [1] is on record?
Answer: 4.45%

Question: What about the inhibition [2] of the same compound?
Answer: 4.44%

Question: What about the inhibition [3] of the same compound?
Answer: 2.44%

Question: `Cc1[nH]c2ccccc2c1C(=O)C(C)Sc1nnc(-c2ccccc2Br)[nH]1` (centres undefined) was tested. Which inhibition [1] did it give?
Answer: 0.54%

Question: What about the inhibition [2] of the same compound?
Answer: 2.81%

Question: What about the inhibition [3] of the same compound?
Answer: 0.86%

Question: With `COc1cc2c(cc1C(F)(F)F)N(C(=O)Nc1cc(OC(F)(F)F)cc(-c3cccnc3)c1)CC2` as the compound, how does the inhibition [1] read?
Answer: -0.39%

Question: What about the inhibition [2] of the same compound?
Answer: 1.79%

Question: And the inhibition [3]?
Answer: -0.44%

Question: What does the source list for `Cc1nc(C)c(-c2ccc(-c3ccc(F)cc3)cc2)c(O)c1Cl`?
Answer: inhibition [1]: 1.77%; inhibition [2]: 2.48%; inhibition [3]: 0.55%

Question: `CCc1c(CCNCCCCCCNCCc2ccc([N+](=O)[O-])cc2)ccc(O)c1O` was tested. Which inhibition [1] did it give?
Answer: -1.33%

Question: What about the inhibition [2] of the same compound?
Answer: -0.9%

Question: What about the inhibition [3] of the same compound?
Answer: 0.31%

Question: Which inhibition [1] does the source give for `Cc1noc(C)c1-c1cccc(CNCc2ccc(-c3ccc(-c4nc5cc(C(F)(F)F)ccc5[nH]4)cc3)cc2)c1` here?
Answer: 5.36%

Question: And the inhibition [2]?
Answer: 4.54%

Question: What about the inhibition [3] of the same compound?
Answer: 4.2%

Question: What does the source list for `Cc1cc(NCCc2ccccc2)nc(NC(=N)Nc2cccc([N+](=O)[O-])c2)n1`?
Answer: inhibition [1]: 11.1%; inhibition [2]: 10.5%; inhibition [3]: 5.24%

Question: How did the inhibition [1] turn out when `NC1CCN(Cc2ccc(-c3ccc(-c4nc5cc(F)ccc5[nH]4)cc3)cc2)C1` (centres undefined) was run?
Answer: 6.38%

Question: What about the inhibition [2] of the same compound?
Answer: 4.78%

Question: And the inhibition [3]?
Answer: -0.01%

Question: What does the source list for `ON=C1CCc2cc(-c3[nH]c(-c4cccc(OCCNCc5ccc(F)cc5)c4)nc3-c3ccncc3)ccc21`?
Answer: inhibition [1]: 16.7%; inhibition [2]: 9.15%; inhibition [3]: 10.8%

Question: What does the source list for `O=C(Nc1cccc(-c2nn3ccccc3c2-c2ccnc(Nc3cccc(F)c3)n2)c1)C1CCCCC1`?
Answer: inhibition [1]: 1.19%; inhibition [2]: 2.83%; inhibition [3]: -1.4%

Question: With `CCC[C@@H]([C@@H](CC1CCCCC1)C(=O)N[C@H](C(=O)Nc1nccs1)C(C)(C)SC)N(O)C=O` as the compound, how does the inhibition [1] read?
Answer: 9.33%

Question: And the inhibition [2]?
Answer: 8.98%

Question: What about the inhibition [3] of the same compound?
Answer: 8.5%

Question: Which results are given for `O=C(NCCN1CCCC1)c1cccc(-c2ccc(-c3nc4cc(F)ccc4[nH]3)cc2)c1`?
Answer: inhibition [1]: -0.09%; inhibition [2]: -0.39%; inhibition [3]: -1.28%

Question: Which inhibition [1] does the source give for `Oc1ccccc1CN1CCC2(CCCN(Cc3ccccc3F)C2)C1` (centres undefined) here?
Answer: 2.03%

Question: And the inhibition [2]?
Answer: -1.06%

Question: And the inhibition [3]?
Answer: 1.57%

Question: With `O=C(CC(=O)Nc1cc(Cl)cc(Cl)c1)Nc1cc(Cl)cc(Cl)c1` as the compound, how does the inhibition [1] read?
Answer: -1.77%

Question: And the inhibition [2]?
Answer: -3.47%

Question: What about the inhibition [3] of the same compound?
Answer: 0.68%

Question: What does the source list for `CC(=O)c1cccc2[nH]c(C(=O)NC3CCC(CCN4CCc5ccc(C#N)cc5C4)CC3)cc12` (centres undefined)?
Answer: inhibition [1]: 4.5%; inhibition [2]: 4.09%; inhibition [3]: 2.51%

Question: What does the source list for `COc1cc(NC(=O)N2CCc3cc(OC)c(OCCN4CCCCC4)cc32)cc(C(F)(F)F)c1`?
Answer: inhibition [1]: 12.9%; inhibition [2]: 12.7%; inhibition [3]: 9.77%

Question: With `O=C(Nc1ccc(Cl)cc1)Nc1ccc2c(c1)N1CCN=C1S2` as the compound, how does the inhibition [1] read?
Answer: -0.81%

Question: And the inhibition [2]?
Answer: -1.2%

Question: What about the inhibition [3] of the same compound?
Answer: 5.02%

Question: `O=S(=O)(NCCN1CCCC1)c1ccc(-c2ccc(CNCc3ccccc3)cc2)s1` was tested. Which inhibition [1] did it give?
Answer: 4.55%

Question: What about the inhibition [2] of the same compound?
Answer: 3.35%

Question: What about the inhibition [3] of the same compound?
Answer: 2.5%

Question: Which results are given for `O=C(Nc1ccccc1Cc1ccccc1)c1ccccc1C(F)(F)F`?
Answer: inhibition [1]: 6.25%; inhibition [2]: 1.68%; inhibition [3]: 2.61%

Question: With `CC1CN(c2cnn(C/C=C/c3ccc(NC(=O)c4ccc5nonc5c4)cc3)c(=O)c2Cl)CC(C)N1` (centres undefined) as the compound, how does the inhibition [1] read?
Answer: 4.72%

Question: What about the inhibition [2] of the same compound?
Answer: 4.17%

Question: And the inhibition [3]?
Answer: 3.26%

Question: With `O=C(Nc1ccc2c(c1)CNCC2)c1ccc(-c2ccc(Cl)cc2)cc1` as the compound, how does the inhibition [1] read?
Answer: 105%

Question: What about the inhibition [2] of the same compound?
Answer: 95.6%

Question: And the inhibition [3]?
Answer: 84%

Question: With `NC(=O)c1ccc(NCC(=O)Nc2cccc(-c3cccc(-c4nc5cc(C(F)(F)F)ccc5[nH]4)c3)c2)cc1` as the compound, how does the inhibition [1] read?
Answer: 3.23%

Question: What about the inhibition [2] of the same compound?
Answer: 3.6%

Question: What about the inhibition [3] of the same compound?
Answer: 1.91%

Question: What does the source list for `CN(C)CCNCc1ccc(-c2ccc(-c3nc4cc(F)ccc4[nH]3)cc2)cc1`?
Answer: inhibition [1]: 9.57%; inhibition [2]: 7.88%; inhibition [3]: 5.4%

Question: How did the inhibition [1] turn out when `CC(C)(C)c1ccc2oc(=O)n(C3CCN(C(=O)c4ccc([N+](=O)[O-])o4)CC3)c2c1` was run?
Answer: 5.8%

Question: And the inhibition [2]?
Answer: 10.9%

Question: And the inhibition [3]?
Answer: 0.29%

Question: What does the source list for `CCCNC(=O)Nc1ccc(N(C)c2ccnc(NC3CC3)n2)cc1`?
Answer: inhibition [1]: 7%; inhibition [2]: 5.59%; inhibition [3]: 5.87%

Question: `CNC(=O)c1ccccc1Nc1nc(Nc2ccc(N3CCOCC3)cc2)ncc1Cl` was tested. Which inhibition [1] did it give?
Answer: 77.2%

Question: And the inhibition [2]?
Answer: 84.9%

Question: What about the inhibition [3] of the same compound?
Answer: 74.6%
